Source: PubChem BioAssay (NCATS)
Results filed as inconclusive are left out. Calls of active or inactive are those of the source. The call rests on the fitted dose curve; in most records, active means well fitted curve in the direction sought with a large enough effect; inconclusive means small, poorly fitted or top-dose-only effect, or another doubt; inactive means no such curve, though single readings can be large; an effect the other way counts as inactive or inconclusive.

Tests used:
[1] = biological target: Cytochrome P450 3A4 (Homo sapiens) (UniProt P08684); test: qHTS for inhibitors of CYP3A4 against the NCATS DSHEA and TCM libraries (AID 1919971);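 further: on the % scale 0 is the no-effect control and ±100 the full control effect; inhibition lowers luminescence from luciferin made by CYP3A4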
In short: (§1)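 Luminescent P450-Glo format: compounds preincubated 15 min with enzyme and luciferin substrate, reaction run 30-45 min after NADPH regeneration solution. Intraplate controls: ketoconazole for CYP3A4 and CYP2C19, sulfaphenazole for CYP2C9.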

[2] = biological target: Cytochrome P450 2D6 (Homo sapiens) (UniProt P10635); test: qHTS for inhibitors of CYP2D6 against the NCATS DSHEA and TCM libraries (AID 1919972); further: on the % scale 0 is the no-effect control and ±100 the full control effect
In short: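 Luminescent P450-Glo read-out of CYP2D6 turnover of a luciferin substrate after NADPH-driven reaction of 30-45 min at room temperature. Compounds were first preincubated 15 min with enzyme at titrated concentrations; quinidine was the intraplate control.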

[3] = biological target: Cytochrome P450 2C9 (Homo sapiens) (UniProt P11712); test: qHTS for inhibitors of CYP2C9 against the NCATS DSHEA and TCM libraries (AID 1919973);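 further: luminogenic pro-luciferin CYP2C9 substrate turned into luciferin with NADPH regeneration; series mostly up to about 34 µM; on the % scale 0 is the no-effect control and ±100 the full control effect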
In short: as §1

[4] = KB-3-1 P-gp reporter qHTS against the NCATS DSHEA and TCM libraries (AID 1919975); further: 0% is about no effect
From the text: (§2) Assay Development and Screening Technology Laboratory (ADST)
(§3) National Center for Advancing Translational Sciences (NCATS), Rockville, MD
(§4) National Institute of Health (NIH), Bethesda, Maryland
(§5) Dietary Supplements and Natural Products have minor oversight of their safety and efficacy. We assembled a collection of Dietary Supplements and Natural Products (DSNP) as well as Traditional Chinese Medicinal (TCM) Plant extracts, which were screened against an in vitro panel of assays, including a liver cytochrome p450 enzyme panel, CAR/PXR signaling pathways, and P-gp transporter assays, to assess their activity. This pipeline facilitated the interrogation of Natural Product-Drug Interaction (NaPDI) through prominent metabolizing pathways. In addition, we compared the activity profiles of the DSNP/TCM substances with those of an approved drug collection. […] Overall, we highlight four significant bioactivity profiles (measured by p-values) as examples of this prediction. […] To profile potential P-gp activity, a differential cell viability was measured against two cell lines: a parental KB-3-1 human cervical adenocarcinoma cell line and the drug-resistant subline KB-8-5-11 that overexpresses P-gp. […]
8; Read; Luminescence; ViewLux plate reader. […]
8. Luminescence intensity was detected using a PerkinElmer ViewLux microplate reader. […]

[5] = qHTS Counterscreen for compound interference against the NCATS DSHEA and TCM libraries (AID 1919978); details: firefly luciferase detection reagent interference, luminescence; further: % of control where 0% means no effect
In short: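 Read-out is luminescence after 30 min at RT with luciferin detection reagent. Before that, compounds (19.5 nM to 39.8 uM final) sat 15 min at RT with 1 uM D-luciferin or 100 mM potassium phosphate buffer. PTC124 served as intraplate control.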

[6] = Dual reporter qHTS for agonist of Pregnane X Receptor (hPXR) against the NCATS DSHEA and TCM libraries: Fluorescence readout (AID 1920058); further: 0% is about no effect
In short: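 hPXR-Luc HepG2 cells, 2000/well in charcoal-stripped serum, attached 5 h, dosed for ~24 h at 37 °C. Fluorescence read is CellTiter-Fluor viability (Ex/Em 405/540 nm); rifampicin positive, tetraoctyl ammonium bromide (92 µM) cytotoxicity controls.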

[7] = biological target: Nuclear receptor subfamily 1 group I member 2 (Homo sapiens) (UniProt O75469); test: Dual reporter qHTS for antagonist of Pregnane X Receptor (hPXR) against the NCATS DSHEA and TCM libraries: Luminescence Readout (AID 1920060);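 further: HepG2 cells carrying hPXR luciferase reporter stimulated with rifampicin at 2 µM; 0% is about no effect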
From the text: as §2, §3, §4, §5
8; Read; Fluorescence; ViewLux plate reader. […]
11; Read; Luminescence; ViewLux plate reader. […]

[8] = biological target: Cytochrome P450 2C19 (Homo sapiens) (UniProt P33261); test: qHTS for inhibitors of CYP2C19 against the NCATS DSHEA and TCM libraries (AID 1919974);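 further: luminescence from luciferin released by CYP2C19 oxidation of a pro-luciferin substrate; on the % scale 0 is the no-effect control and ±100 the full control effect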
In short: as §1

[9] = biological target: Cytochrome P450 1A2 (Homo sapiens) (UniProt P05177); test: qHTS for inhibitors of CYPIA2 against the NCATS DSHEA and TCM libraries (AID 1919976);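 further: light from luciferin formed by CYP1A2 from a pro-luciferin substrate; series mostly up to about 37 µM; on the % scale 0 is the no-effect control and ±100 the full control effect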
In short: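 Human CYP1A2 with pro-luciferin substrate (typically 100 mM KPO4), 15 min preincubation with compound, then 1x NADPH regeneration for 30-45 min at room temperature in the dark. Luciferin quantified by luciferase luminescence; furafylline intraplate control.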

[10] = biological target: Nuclear receptor subfamily 1 group I member 2 (Homo sapiens) (UniProt O75469); test: Dual reporter qHTS for agonist of Pregnane X Receptor (hPXR) against the NCATS DSHEA and TCM libraries: Luminescence readout (AID 1920059); further: 0% is about no effect
In short: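 Luminescent PXR reporter read (ONE-Glo) after a CellTiter-Fluor viability read, following 24 h, 37C treatment of HepG2 cells stably carrying hPXR-Luc.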

Measured: max response

Sequence of Nuclear receptor subfamily 1 group I member 2 (Homo sapiens) (O75469 whole entry, looked up): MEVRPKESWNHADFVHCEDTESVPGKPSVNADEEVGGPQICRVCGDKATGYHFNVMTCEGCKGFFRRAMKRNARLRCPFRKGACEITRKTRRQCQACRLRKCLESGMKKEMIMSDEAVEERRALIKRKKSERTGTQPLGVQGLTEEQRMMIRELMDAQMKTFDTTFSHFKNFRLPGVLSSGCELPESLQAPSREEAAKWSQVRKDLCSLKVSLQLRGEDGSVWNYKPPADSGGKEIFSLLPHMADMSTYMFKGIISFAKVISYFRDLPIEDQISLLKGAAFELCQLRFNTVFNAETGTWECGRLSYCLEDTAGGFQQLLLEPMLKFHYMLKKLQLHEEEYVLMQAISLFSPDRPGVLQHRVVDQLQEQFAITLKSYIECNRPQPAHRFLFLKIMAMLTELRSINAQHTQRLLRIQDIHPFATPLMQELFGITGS
Sequence of Cytochrome P450 3A4 (Homo sapiens) (P08684 whole entry, looked up): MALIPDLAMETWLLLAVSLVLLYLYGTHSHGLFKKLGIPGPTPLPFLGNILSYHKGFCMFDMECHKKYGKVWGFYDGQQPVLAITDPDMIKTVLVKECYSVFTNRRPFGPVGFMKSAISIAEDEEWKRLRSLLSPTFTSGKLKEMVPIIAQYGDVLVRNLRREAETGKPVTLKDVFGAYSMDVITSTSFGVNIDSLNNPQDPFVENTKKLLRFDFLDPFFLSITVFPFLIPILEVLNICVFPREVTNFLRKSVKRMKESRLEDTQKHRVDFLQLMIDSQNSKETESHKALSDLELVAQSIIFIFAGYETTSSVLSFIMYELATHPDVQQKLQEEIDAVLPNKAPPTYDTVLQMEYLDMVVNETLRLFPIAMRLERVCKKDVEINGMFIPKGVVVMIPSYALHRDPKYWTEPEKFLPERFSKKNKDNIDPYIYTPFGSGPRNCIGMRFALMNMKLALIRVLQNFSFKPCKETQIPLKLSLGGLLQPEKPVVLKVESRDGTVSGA
Sequence of Cytochrome P450 2D6 (Homo sapiens) (P10635 whole entry, looked up): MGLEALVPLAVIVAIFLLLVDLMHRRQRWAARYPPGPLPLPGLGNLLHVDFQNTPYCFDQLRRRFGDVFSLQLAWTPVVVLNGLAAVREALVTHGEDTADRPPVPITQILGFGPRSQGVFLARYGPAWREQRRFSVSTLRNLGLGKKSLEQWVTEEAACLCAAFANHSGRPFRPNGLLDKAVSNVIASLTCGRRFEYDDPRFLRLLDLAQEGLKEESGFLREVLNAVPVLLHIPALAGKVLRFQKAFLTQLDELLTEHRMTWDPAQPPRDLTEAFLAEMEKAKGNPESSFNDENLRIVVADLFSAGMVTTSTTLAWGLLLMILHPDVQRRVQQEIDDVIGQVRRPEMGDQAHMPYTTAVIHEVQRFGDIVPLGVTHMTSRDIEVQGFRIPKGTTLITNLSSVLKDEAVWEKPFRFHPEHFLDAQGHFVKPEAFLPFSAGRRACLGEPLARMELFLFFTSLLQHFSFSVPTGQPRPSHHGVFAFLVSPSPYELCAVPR
Sequence of Cytochrome P450 2C9 (Homo sapiens) (P11712 whole entry, looked up): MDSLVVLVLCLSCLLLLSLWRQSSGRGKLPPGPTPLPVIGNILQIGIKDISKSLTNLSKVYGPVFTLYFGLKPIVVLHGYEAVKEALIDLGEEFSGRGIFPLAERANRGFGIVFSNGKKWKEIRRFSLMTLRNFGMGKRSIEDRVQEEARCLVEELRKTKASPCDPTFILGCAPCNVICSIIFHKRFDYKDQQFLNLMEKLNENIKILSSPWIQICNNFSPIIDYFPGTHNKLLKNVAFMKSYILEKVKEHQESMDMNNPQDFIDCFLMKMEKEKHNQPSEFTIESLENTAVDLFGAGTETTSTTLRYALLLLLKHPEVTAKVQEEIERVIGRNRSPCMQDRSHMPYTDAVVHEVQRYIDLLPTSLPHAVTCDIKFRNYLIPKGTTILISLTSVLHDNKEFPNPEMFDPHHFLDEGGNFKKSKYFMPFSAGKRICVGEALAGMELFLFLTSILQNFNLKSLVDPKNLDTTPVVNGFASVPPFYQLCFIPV
Sequence of Cytochrome P450 2C19 (Homo sapiens) (P33261 whole entry, looked up): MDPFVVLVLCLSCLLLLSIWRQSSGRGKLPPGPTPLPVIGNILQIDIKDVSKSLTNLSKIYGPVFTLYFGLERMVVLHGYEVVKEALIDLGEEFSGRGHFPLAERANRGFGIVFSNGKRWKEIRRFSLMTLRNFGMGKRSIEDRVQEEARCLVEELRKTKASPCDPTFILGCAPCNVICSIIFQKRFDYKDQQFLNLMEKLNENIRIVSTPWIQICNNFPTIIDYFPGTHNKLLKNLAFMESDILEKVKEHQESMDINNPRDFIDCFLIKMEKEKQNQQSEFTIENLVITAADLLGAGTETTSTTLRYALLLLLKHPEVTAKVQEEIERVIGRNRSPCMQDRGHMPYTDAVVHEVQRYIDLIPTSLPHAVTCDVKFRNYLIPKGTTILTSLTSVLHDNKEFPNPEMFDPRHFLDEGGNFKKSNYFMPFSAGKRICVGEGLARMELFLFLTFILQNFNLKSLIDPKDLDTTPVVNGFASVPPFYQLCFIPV
Sequence of Cytochrome P450 1A2 (Homo sapiens) (P05177 whole entry, looked up): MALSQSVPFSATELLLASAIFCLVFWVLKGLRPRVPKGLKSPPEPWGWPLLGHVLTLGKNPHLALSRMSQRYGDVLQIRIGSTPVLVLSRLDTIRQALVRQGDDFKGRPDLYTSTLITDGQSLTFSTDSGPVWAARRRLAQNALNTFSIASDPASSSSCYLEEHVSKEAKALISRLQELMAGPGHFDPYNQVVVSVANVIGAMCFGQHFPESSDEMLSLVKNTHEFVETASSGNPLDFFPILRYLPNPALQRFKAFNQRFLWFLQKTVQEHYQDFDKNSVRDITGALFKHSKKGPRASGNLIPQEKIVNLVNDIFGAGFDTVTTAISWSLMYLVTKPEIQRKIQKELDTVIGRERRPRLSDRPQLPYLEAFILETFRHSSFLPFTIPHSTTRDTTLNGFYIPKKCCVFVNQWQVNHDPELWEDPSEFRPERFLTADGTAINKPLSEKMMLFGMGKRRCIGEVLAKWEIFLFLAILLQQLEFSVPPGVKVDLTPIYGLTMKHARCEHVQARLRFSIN

O=C(O)/C=C/c1ccc(O)c(O)c1
inactive: [1] | [2] | [3] | [4] | [5] -3.07% | [6] | [7]

C=C1C[C@@]23CC[C@H]4[C@@](C)(CCC[C@@]4(C)C(=O)OC4OC(CO)C(O)C(O)C4O)[C@@H]2CC[C@]1(OC1OC(CO)C(O)C(O)C1OC1OC(CO)C(O)C(O)C1O)C3 (some centres not stated)
inactive: [1] | [2] | [3] | [8] | [4] | [9] | [5] 4.65% | [6] | [10] | [7]
